In PubChem BioAssay (Tox21):
Calls of active or inactive are those of the source. Unless noted, calls come from the whole dose curve; as a rule, active = well fitted curve in the direction sought with a large enough effect in the repeat runs; inconclusive = weak or mixed curves; inactive = no such curve, though single readings can be large; an effect the other way counts as inactive or inconclusive.

Tests used:
[1] = qHTS assay for small molecule agonists of the p53 signaling pathway (AID 651631; calls by dose curve; note: nearly all actives have a fitted effect of over 15% in size; note: potency is the fitted concentration of half-maximal effect)
How it was run: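 Agonist mode screen using a stably integrated beta-lactamase gene under p53 response elements in HCT-116 cells. Compound exposure lasts 16 h at 37 °C; fluorescence intensity is measured following 2 h FRET substrate loading.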

[2] = qHTS assay for small molecule agonists of the p53 signaling pathway - cell viability (AID 651633; calls by dose curve;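 note: p53RE-bla HCT reporter cells with a stable beta-lactamase p53 reporter; series mostly up to about 83 µM; nearly all actives have a fitted effect of over 30% in size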)
How it was run: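 p53RE-bla cells were treated with compound for 16 hours at 37 C. Cytotoxicity was then measured as CellTiter-Glo luminescence after 30 min at room temperature.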

[3] = qHTS assay for small molecule disruptors of the mitochondrial membrane potential - cell viability (AID 720634; calls by dose curve;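 note: human HepG2 liver cancer cells; series mostly up to about 83 µM; nearly all actives have a fitted effect of over 20% in size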)
How it was run: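 Same-well counter-screen: following the MMP dye addition, CellTiter-Glo was added to 1 hr compound-treated HepG2 cells and luminescence read after 30 min at room temperature.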

[4] = qHTS assay for small molecule disruptors of the mitochondrial membrane potential (AID 720635); note: potency is the fitted concentration of half-maximal effect
How it was run: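 HepG2 cells exposed to compound 1 hr at 37C, then Mito-MPS dye 30 min. Ratio read of aggregate (540/590 nm) versus monomer (490/535 nm) fluorescence.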

[5] = qHTS assay to test for compound auto fluorescence at 460 nm (blue) in HEK293 cells (AID 720678); note: potency is the fitted concentration of half-maximal effect
How it was run: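 After cell attachment (4-5 hr, 37C), compounds were pinned onto HEK293 monolayers in 10% dialyzed FBS medium. The blue channel (405/460 nm) was read following overnight culture. Equivalency was calculated against triamterene.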

[6] = qHTS assay to test for compound auto fluorescence at 590 nm (red) in HEK293 cell free culture (AID 720683)
How it was run: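 Cell-free wells of DMEM with 10% FBS received compound, and intrinsic fluorescence was read at excitation/emission 540/590 nm. Values expressed as equivalence to Rose Bengal sodium.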

[7] = qHTS assay to identify small molecule antagonists of the glucocorticoid receptor (GR) signaling pathway - cell viability counter screen (AID 720693); note: nearly all actives have a fitted effect of over 55% in size
[8] = qHTS assay for identifying genotoxic compounds that show differential cytotoxicity against isogenic chicken DT40 cell lines with known DNA damage response pathways - wild type cell line (AID 743012); note: nearly all actives have a fitted effect of over 60% in size; note: potency is the fitted concentration of half-maximal effect
How it was run: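 300 wt DT40 cells/well; cpd (DMSO) pintool-transferred after ~0.5 h at 37 C/5% CO2; 40 h incubation; CellTiter-Glo added, 30 min RT; luminescence read.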

[9] = qHTS assay to identify small molecule antagonists of the androgen receptor (AR) signaling pathway - cell viability counter screen (AID 743033; note: nearly all actives have a fitted effect of over 45% in size)
[10] = target: Estrogen receptor (Homo sapiens) (UniProt P03372); assay: qHTS assay to identify small molecule agonists of the estrogen receptor alpha (ER-alpha) signaling pathway using the BG1 cell line (AID 743079); note: nearly all actives have a fitted effect of over 20% in size
Estrogen receptor (Homo sapiens), sequence (P03372 whole entry, looked up): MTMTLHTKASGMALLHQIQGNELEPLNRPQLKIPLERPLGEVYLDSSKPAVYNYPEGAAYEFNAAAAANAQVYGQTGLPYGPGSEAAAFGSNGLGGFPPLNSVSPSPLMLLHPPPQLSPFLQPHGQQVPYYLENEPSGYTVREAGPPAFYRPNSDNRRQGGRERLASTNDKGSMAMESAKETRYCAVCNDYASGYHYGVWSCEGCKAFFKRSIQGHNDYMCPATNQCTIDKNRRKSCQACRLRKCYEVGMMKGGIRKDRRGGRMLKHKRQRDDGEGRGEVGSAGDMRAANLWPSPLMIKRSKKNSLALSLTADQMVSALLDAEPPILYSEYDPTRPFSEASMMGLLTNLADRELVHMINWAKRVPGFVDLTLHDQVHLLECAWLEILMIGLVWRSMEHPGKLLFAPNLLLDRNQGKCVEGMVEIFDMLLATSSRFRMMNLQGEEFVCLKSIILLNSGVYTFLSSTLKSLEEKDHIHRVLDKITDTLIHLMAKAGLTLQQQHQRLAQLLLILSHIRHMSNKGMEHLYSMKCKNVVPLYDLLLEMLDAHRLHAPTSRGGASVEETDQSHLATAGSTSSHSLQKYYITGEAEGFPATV

[11] = qHTS assay to identify small molecule antagonists of the estrogen receptor alpha (ER-alpha) signaling pathway using the BG1 cell line (AID 743080; calls by dose curve;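 note: BG1 cells stimulated with 17beta-estradiol alongside compound; nearly all actives have a fitted effect of over 25% in size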; note: potency is the fitted concentration of half-maximal effect)
How it was run: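 Seeding, 24 h rest, compound transfer from DMSO, 17beta-estradiol addition, 21.5 h incubation, CellTiter-Fluor (30 min, 37 C), then ONE-Glo (30 min, room temperature): this sequence was run on BG1-Luc-4E2 reporter cells.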

[12] = qHTS assay to identify small molecule phospholipidosis (PLD) inducers (AID 1259344; active = well fitted curve in the direction sought with a large enough effect; inconclusive = small, poorly fitted or top-dose-only effect, or another doubt; inactive = no such curve, though single readings can be large; an effect the other way counts as inactive or inconclusive)
How it was run: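 Read-out is LipidTOX Red fluorescence (ex 595/em 615) imaged in HepG2 cells after 24 h compound exposure at 37 C, with Hoechst nuclear counterstain (ex 352/em 461) allowing per-cell normalisation.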

[13] = target: Glucocorticoid receptor (Homo sapiens) (UniProt P04150); assay: qHTS assay to identify small molecule agonists of the glucocorticoid receptor (GR) signaling pathway (AID 720691; active = well fitted activation curve with a large enough effect in the signal ratio in the repeat runs, not every such curve was filed as active; inconclusive = weak or mixed curves, or effect the other way; inactive = no such curve, though single readings can be large or run the other way; the % refers to the signal ratio; note: potency is the fitted concentration of half-maximal effect)
Glucocorticoid receptor (Homo sapiens), sequence (P04150 whole entry, looked up): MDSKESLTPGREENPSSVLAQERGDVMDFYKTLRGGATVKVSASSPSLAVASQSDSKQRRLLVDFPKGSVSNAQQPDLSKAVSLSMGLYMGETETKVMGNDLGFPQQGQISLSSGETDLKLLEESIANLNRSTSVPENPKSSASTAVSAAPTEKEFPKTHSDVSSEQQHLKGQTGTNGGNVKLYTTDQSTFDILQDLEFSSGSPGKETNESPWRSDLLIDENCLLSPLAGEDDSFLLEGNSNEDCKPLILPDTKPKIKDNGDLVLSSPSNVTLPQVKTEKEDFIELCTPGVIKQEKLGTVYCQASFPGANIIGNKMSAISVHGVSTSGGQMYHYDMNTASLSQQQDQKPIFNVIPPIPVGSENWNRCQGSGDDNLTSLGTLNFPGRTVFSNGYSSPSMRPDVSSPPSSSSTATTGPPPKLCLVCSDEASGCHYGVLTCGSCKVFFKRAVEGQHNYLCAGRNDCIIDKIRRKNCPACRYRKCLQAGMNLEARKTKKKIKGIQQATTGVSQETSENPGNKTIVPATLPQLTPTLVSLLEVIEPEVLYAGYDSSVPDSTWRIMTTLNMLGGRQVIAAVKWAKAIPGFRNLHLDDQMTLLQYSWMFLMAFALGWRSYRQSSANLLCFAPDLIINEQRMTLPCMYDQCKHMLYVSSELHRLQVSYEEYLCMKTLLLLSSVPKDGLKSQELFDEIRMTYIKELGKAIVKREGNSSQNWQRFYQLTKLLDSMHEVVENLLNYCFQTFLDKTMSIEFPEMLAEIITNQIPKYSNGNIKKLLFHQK
How it was run: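 A HeLa cervical cancer line expressing GR and a glucocorticoid response element-driven beta-lactamase gene is treated with compounds for 18 h; LiveBLAzer B/G FRET substrate is then applied and fluorescence read.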

[14] = qHTS assay to identify small molecule antagonists of the androgen receptor (AR) signaling pathway using the MDA cell line - cell viability counter screen (AID 743041; note: nearly all actives have a fitted effect of over 45% in size; note: potency is the fitted concentration of half-maximal effect)
How it was run: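 Cytotoxicity counter screen: MDA-kb2 AR-luc cells, compound + R1881, 16 h, 37C, 0% CO2; CellTiter-Fluor added at 15.5 h, fluorescence read after 30 min.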

[15] = target: Estrogen receptor (Homo sapiens) (UniProt P03372); assay: qHTS assay to identify small molecule agonists of the estrogen receptor alpha (ER-alpha) signaling pathway (AID 743075; calls by dose curve;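 note: HEK293 GripTite cells with ER-alpha and UAS-driven beta-lactamase reporter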)
[16] = qHTS assay to identify small molecule antagonists of the estrogen receptor alpha (ER-alpha) signaling pathway using the BG1 cell line - cell viability counter screen (AID 743081);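 note: compound given together with 17beta-estradiol as the ER stimulus; series mostly up to about 70 µM; nearly all actives have a fitted effect of over 45% in size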
[17] = target: Peroxisome proliferator-activated receptor gamma (Homo sapiens) (UniProt P37231); assay: qHTS assay to identify small molecule agonists of the peroxisome proliferator-activated receptor gamma (PPARg) signaling pathway (AID 743094; active = well fitted activation curve with a large enough effect in the signal ratio in the repeat runs, not every such curve was filed as active; inconclusive = weak or mixed curves, or effect the other way; inactive = no such curve, though single readings can be large or run the other way; the % refers to the signal ratio)
Peroxisome proliferator-activated receptor gamma (Homo sapiens), sequence (P37231 whole entry, looked up): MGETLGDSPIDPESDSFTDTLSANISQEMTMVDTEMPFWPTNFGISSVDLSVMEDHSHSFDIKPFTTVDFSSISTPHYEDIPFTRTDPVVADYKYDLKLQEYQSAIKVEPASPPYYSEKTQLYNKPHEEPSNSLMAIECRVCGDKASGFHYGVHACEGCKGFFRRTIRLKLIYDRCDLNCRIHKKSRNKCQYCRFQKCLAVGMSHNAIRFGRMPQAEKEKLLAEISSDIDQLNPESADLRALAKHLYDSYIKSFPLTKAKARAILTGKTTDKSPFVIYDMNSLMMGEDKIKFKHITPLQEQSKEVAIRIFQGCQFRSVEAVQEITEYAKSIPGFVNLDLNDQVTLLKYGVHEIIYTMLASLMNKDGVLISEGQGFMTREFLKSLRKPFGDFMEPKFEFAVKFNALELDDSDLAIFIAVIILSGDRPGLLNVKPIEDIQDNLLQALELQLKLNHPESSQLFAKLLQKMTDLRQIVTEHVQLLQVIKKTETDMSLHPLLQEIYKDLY
How it was run: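 Cell-based bla reporter, HEK293H background, PPARg-driven UAS. Pre-incubation 5 h, 37C, 5% CO2. Compound 17 h, 37C. Substrate 1 h RT; fluorescence.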

[18] = qHTS assay to test for compound auto fluorescence at 590 nm (red) in HepG2 cells (AID 720674)
How it was run: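 Fluorescence at 590 nm emission following 540 nm excitation was recorded from HepG2 wells one hour after compound transfer, with DMSO-only wells as vehicle and Rose Bengal sodium equivalency as the scale.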

[19] = qHTS assay for identifying genotoxic compounds that show differential cytotoxicity against isogenic chicken DT40 cell lines with known DNA damage response pathways - Rev3 mutant cell line (AID 743014); note: nearly all actives have a fitted effect of over 55% in size; note: potency is the fitted concentration of half-maximal effect
[20] = target: Estrogen receptor (Homo sapiens) (UniProt P03372); assay: qHTS assay to identify small molecule antagonists of the estrogen receptor alpha (ER-alpha) signaling pathway (AID 743069; active = well fitted curve in the direction sought with a large enough effect in the signal ratio in the repeat runs, not every such curve was filed as active; inconclusive = weak or mixed curves, or effect the other way; inactive = no such curve, though single readings can be large or run the other way; the % refers to the signal ratio; note: potency is the fitted concentration of half-maximal effect)
How it was run: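 Beta-lactamase FRET fluorescence is read after 2 hr at room temperature with LiveBLAzer B/G substrate. Before that, ER-alpha-bla HEK293 cells sit 4 hr after plating, then receive compound plus 17beta-estradiol and incubate 18 hr at 37C.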
% is set by controls: 0 for no effect and ±100 for the full control effect; tags give direction and shape of the fitted curve or compound fluorescence and quenching.

O=c1ccc2cc(O[C@@H]3O[C@H](CO)[C@@H](O)[C@H](O)[C@H]3O)c(O)cc2o1
active: Potency [1] 7.17 µM | Potency [5] 10 µM [fluorescent]
inactive: Potency [2] | Potency [3] | Potency [4] | outcome [6] | Potency [7] | Potency [8] | Potency [9] | Potency [10] | Potency [11] | Potency [12]

CC(=O)[C@@]1(O)CC[C@H]2[C@@H]3CCC4=CC(=O)CC[C@]4(C)C3(F)[C@@H](O)C[C@@]21C (stereo partly drawn)
active: Potency [13] 0.19 µM [inconclusive]
inactive: Potency [1] | Potency [2] | Potency [3] | Potency [4] | Potency [5] | outcome [6] | Potency [7] | Potency [8] | Potency [9] | Potency [14] | Potency [15] | Potency [10] | Potency [16] | Potency [17] | Potency [12]

C#CCN1CC(=O)N(COC(=O)C2C(C=C(C)C)C2(C)C)C1=O (stereo not drawn)
inactive: Potency [1] | Potency [3] | outcome [18] | Potency [5] | outcome [6] | Potency [13] | Potency [7] | Potency [8] | Potency [19] | Potency [9] | Potency [14] | Potency [20] | Potency [15] | Potency [10] | Potency [11] | Potency [16] | Potency [17] | Potency [12]

N#CC(C#N)=Cc1cc(O)c(O)c(O)c1
inactive: Potency [1] | Potency [2] | Potency [3] | Potency [5] | Potency [13] | Potency [9] | Potency [15] | Potency [10] | Potency [11] | Potency [17] | Potency [12]
active: Potency [4] 5.96 µM | Potency [8] 21.1 µM | Potency [19] 26.6 µM

CC[C@H]1[C@@H]2C[C@H]3[C@@H]4N(C)c5ccccc5[C@]45C[C@@H](C2[C@H]5O)N3[C@@H]1O (stereo partly drawn)
inactive: Potency [1] | Potency [2] | Potency [3] | outcome [18] | Potency [5] | outcome [6] | Potency [13] | Potency [7] | Potency [9] | Potency [20] | Potency [15] | Potency [10] | Potency [11] | Potency [16] | Potency [12]

CNC1(c2ccccc2Cl)CCCCC1=O (stereo not drawn)
inactive: Potency [1] | Potency [2] | outcome [18] | Potency [5] | outcome [6] | Potency [13] | Potency [7] | Potency [8] | Potency [19] | Potency [9] | Potency [14] | Potency [20] | Potency [15] | Potency [10] | Potency [11] | Potency [16] | Potency [17] | Potency [12]

O=C1OC2(c3cc(Br)c(O)cc3Oc3c2cc(Br)c(O)[c]3[Hg])c2ccccc21 (stereo not drawn)
inactive: Potency [1] | Potency [3] | Potency [13] | Potency [9] | Potency [14] | Potency [20] | Potency [15] | Potency [10] | Potency [11] | Potency [17] | Potency [12]
active: Potency [8] 10.1 µM | Potency [19] 11.4 µM

C[C@@H]1[C@@H]2Cc3ccc(O)cc3[C@@]1(C)CCN2CC1CC1
inactive: Potency [1] | Potency [2] | Potency [3] | Potency [4] | outcome [18] | Potency [5] | Potency [13] | Potency [7] | Potency [8] | Potency [9] | Potency [16] | PLD induction [12] 5.17% [at 7.66 µM]

COc1ccc(C)cc1N
inactive: Potency [1]

Cc1nnc2n1-c1sc(Br)cc1C(c1ccccc1Cl)=NC2
inactive: Potency [2] | Potency [3] | Potency [5] | outcome [6] | Potency [13] | Potency [9] | Potency [14] | Potency [15] | Potency [12]
active: Potency [11] 11.9 µM

Clc1ccc(Cl)c(Cl)c1Cl
inactive: Potency [1]

O.O.O.O=C([O-])C(O)C(O)C(=O)[O-].O=C([O-])C(O)C(O)C(=O)[O-].[K+].[K+].[Sb].[Sb] (stereo not drawn)
inactive: Potency [3] | outcome [18] | Potency [5] | outcome [6] | Potency [7] | Potency [15] | Potency [16] | Potency [12]
active: Potency [14] 18.8 µM | Potency [20] 19 µM [inhibitor]

O=C(Cl)c1cccc(C(=O)Cl)c1
inactive: Potency [1]

[S]=[Sb](=[S])[S][Sb](=[S])=[S]
inactive: Potency [1] | Potency [2] | Potency [3] | Potency [4] | outcome [18] | Potency [5] | outcome [6] | Potency [13] | Potency [7] | Potency [9] | Potency [20] | Potency [15] | Potency [10] | Potency [11] | Potency [16]

CCOC(=O)C1(c2ccccc2)CCCN(C)CC1 (stereo not drawn)
inactive: Potency [2] | Potency [3] | Potency [4] | Potency [5] | Potency [13] | Potency [7] | Potency [8] | Potency [19] | Potency [9] | Potency [14] | Potency [20] | Potency [15] | Potency [10] | Potency [11] | Potency [16] | Potency [12]

Brc1ccc(Oc2ccc(Br)cc2)cc1
inactive: Potency [1]

C=CCOc1c(Br)cc(C(C)(C)c2cc(Br)c(OCC=C)c(Br)c2)cc1Br
inactive: Potency [1]

CCN(CC)/[N+]([O-])=N/O
inactive: Potency [2] | Potency [3] | outcome [18] | outcome [6] | Potency [13] | Potency [14] | Potency [16] | Potency [12]

COc1cc([C@@H]2c3cc4c(cc3[C@H](O)[C@H]3COC(=O)[C@H]23)OCO4)cc(OC)c1OC
inactive: Potency [1]

CCNCC(O)c1cccc(O)c1 (stereo not drawn)
inactive: Potency [1] | Potency [2] | Potency [3] | Potency [4] | outcome [18] | Potency [5] | outcome [6] | Potency [13] | Potency [7] | Potency [9] | Potency [20] | Potency [15] | Potency [10] | Potency [11]

Cc1ccc(C)cc1
inactive: Potency [1]

CN[C@@]1(c2ccccc2Cl)CCCCC1=O
inactive: Potency [1] | Potency [3] | Potency [5] | Potency [13] | Potency [7] | Potency [8] | Potency [19] | Potency [9] | Potency [20] | Potency [15] | Potency [10] | Potency [11] | Potency [16] | Potency [17] | PLD induction [12] -4.46% [at 7.66 µM]
